Only some compounds are listed: those with a hit (about 28% of all), similar ones and a draw of the others.
PLK1 kinase inh: inhibitors of human PLK1 kinase; P53350; recombinant PLK1 kinase, TR-FRET peptide phosphorylation; inhibition, % at 10 µM; actives 0.53% (n = 97,000); AID 619;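 active = inhibition of 50% or more in the single-concentration screen; inactive = inhibition below 50%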;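 also: 0% = DMSO max control and 100% = H-89 dihydrochloride min control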
CYP2C19 inhib: inhibitors of human CYP2C19 | CYP2C19 Supersomes, luciferin-H EGE luminescence, 30 min | inhibition, % at 5 µM | actives 21% (n = 96,000);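 active = CYP2C19 inhibition above a set limit at 5 µM in the primary screen, cut at about 50% in these data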;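 also: plate controls were negative control wells for no effect and 2.5 mM tranylcypromine positive control for full effect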
Target sequence (P33261 whole entry, looked up): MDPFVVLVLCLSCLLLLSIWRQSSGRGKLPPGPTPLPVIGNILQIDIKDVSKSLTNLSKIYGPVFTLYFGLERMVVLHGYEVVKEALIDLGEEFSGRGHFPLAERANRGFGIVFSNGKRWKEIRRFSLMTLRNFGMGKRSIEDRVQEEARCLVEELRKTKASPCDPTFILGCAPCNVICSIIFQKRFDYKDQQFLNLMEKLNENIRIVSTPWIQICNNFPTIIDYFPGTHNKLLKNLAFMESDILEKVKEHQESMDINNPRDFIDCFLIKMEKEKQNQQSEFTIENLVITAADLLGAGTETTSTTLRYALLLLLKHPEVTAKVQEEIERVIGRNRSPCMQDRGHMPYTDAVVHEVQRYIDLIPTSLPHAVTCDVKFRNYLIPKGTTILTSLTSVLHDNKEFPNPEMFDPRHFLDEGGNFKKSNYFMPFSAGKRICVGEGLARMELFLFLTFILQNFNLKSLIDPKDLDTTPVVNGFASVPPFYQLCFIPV
Plk1 PBD FP: Plk1 (human) PBD binding inhibition; inhibition, %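 (tested at about 20 µM)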; AID 693; actives 0.13% (n = 97,000); Plk1 PBD phosphopeptide binding, fluorescence polarization; in the data active = inhibition above about 34%, passing the limit was not always enough
CYP2C9 inhib: human CYP2C9 inhibition; inhibition, % at 5 µM; CYP2C9 Supersomes, luciferin-H conversion, luminescence; actives 20% (n = 96,000); AID 777; P11712;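 active = blocking of liver enzyme CYP2C9 beyond about 50% at 5 µM, limit read from the data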
CYP2C9 act: increases human cytochrome P450 2C9 activity; P11712; recombinant CYP2C9, luciferin-H conversion, luminescence; hits give high values; factor 1 = untreated enzyme, 0 = blocked; activation factor at 5 µM; actives 1.4% (n = 96,000);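 active = activation factor of 2 or more for CYP2C9 at a 5 µM dose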;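 also: 0 = sulfaphenazole-blocked wells and 1 = vehicle-only wells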
CYP2C19 act: cytochrome P450 2C19 (human) activation; activation factor at 5 µM; 96,000 tested, under 10 active; recombinant CYP2C19, luciferin-H EGE luminescence; hits give high values; 0 = fully inhibited enzyme, 1 = untreated enzyme; P33261;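 active = activation factor of at least 2 at 5 µM in the primary screen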;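 also: 0 = wells with 2.5 mM tranylcypromine and 1 = vehicle-only wells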
The depositor's hits bear a star; i = inactive; / = no result given.

SMILES	PLK1 kinase inh	CYP2C19 inhib	Plk1 PBD FP	CYP2C9 inhib	CYP2C9 act	CYP2C19 act
COc1ccc(OC)c(N(CC(=O)Nc2ccc(NC(C)=O)cc2)S(C)(=O)=O)c1	-8	0	-25	41	0.6	1
Cc1noc(C)c1C(=O)OCC(=O)NCCC1=CCCCC1	-9	70*	-9	42	0.6	0.3
CCOc1cccc(-c2nnc3sc(-c4cccs4)nn23)c1	/	60*	/	58*	0.4	0.4
COc1ccc(S(=O)(=O)N2CCN(C(=O)c3c(C)nn(-c4ccccc4)c3Cl)CC2)cc1	-2	88*	5	90*	0.1	0.1
Cc1ccc(N(CC(=O)NCc2ccc(F)cc2)S(=O)(=O)c2cccs2)cc1	1	99*	23	63*	0.4	0
O=C(Nc1ccc2nc(-c3ccccc3)[nH]c2c1)c1ccco1	-17	61*	2	58*	0.4	0.4
CCOC(=O)NC(c1ccccc1)C1CCCCC1=O (configuration not stated)	-12	38	-22	4	1	0.6
O=C(OCC#CCSc1nnc(-c2ccccc2)o1)c1ccco1	/	88*	/	58*	0.4	0.1
O=C(CCC1COc2ccccc2O1)NCc1ccco1 (configuration not stated)	-4	17	1	19	0.8	0.8
Cc1nn(CC(=O)Nc2ccccn2)c(C)c1[N+](=O)[O-]	5	9	-25	-4	1	0.9
CCCCc1nc2sc3c(SCC(=O)NCc4ccco4)ncnc3c2c2c1CCC2	i	58*	-7	82*	0.2	0.4
CCN(CC)c1ccc(C2C(C(=O)OC)=C(C)NC(C)=C2C(=O)OC)cc1	-9	34	7	18	0.8	0.7
CCN(CC)C(=O)C1=C(C)Nc2nnnn2C1c1cccnc1 (configuration not stated)	-7	-11	-1	3	1	1.1
COc1ccccc1-n1c(CNC(=O)c2ccco2)nnc1SCC(=O)Nc1nccs1	-20	17	25	42	0.6	0.8
COC(=O)CSc1nnc(-c2ccc(S(=O)(=O)NCc3ccccc3Cl)cc2)o1	-28	4	-9	34	0.7	1
COc1cccc(-n2ccnc2SCC(=O)Nc2cc(OC)ccc2OC)c1	-9	89*	-10	-20	1.2	0.1
CON(C)c1nc(OCCNC(=O)OCc2ccc(Cl)cc2Cl)nc(N(C)C)n1	-9	36	-1	63*	0.4	0.6
CCOC(=O)c1ccc(NC(=O)Oc2ccccc2)cc1	/	20	/	10	0.9	0.8
CN(CC(=O)Nc1ccc(S(N)(=O)=O)cc1)c1ccccc1	-9	-10	-9	-4	1	1.1
COc1cccc(N(C(=O)c2ccco2)c2nc(-c3sc(NC(=O)c4ccco4)nc3C)cs2)c1	-14	41	17	55*	0.5	0.6
COc1ccc(S(=O)(=O)N2CCC(C(=O)NCc3ccccn3)CC2)cc1Cl	-9	32	-13	-120	2.2*	0.7
CCN(CC)S(=O)(=O)c1ccc2c3c(cccc13)C(=O)N2	/	89*	/	7	0.9	0.1
Cc1ccc2cc(C(c3nnnn3C(C)(C)C)N3CCCCCC3)c(=O)[nH]c2c1 (configuration not stated)	-8	32	-21	65*	0.3	0.7
NC(=O)c1ccc[n+](CC(=O)OCCC23CC4CC(CC(C4)C2)C3)c1	-15	0	22	-3	1	1
CCCn1nnnc1SCC(=O)N1CCCC1	-13	2	30	-5	1.1	1
SMILES	PLK1 kinase inh	CYP2C19 inhib	Plk1 PBD FP	CYP2C9 inhib	CYP2C9 act	CYP2C19 act
Cc1ccc(S(=O)(=O)Nc2cccc(NC(=O)CN3CCCCC3)c2)cc1	-18	92*	-1	92*	0.1	0.1
CCn1c(O)c(C=NCc2cccs2)c(=O)n(CC)c1=S	4	34	-7	83*	0.2	0.7
O=C(C1CCN(S(=O)(=O)c2cccc3cccnc23)CC1)N1CCCC1	-12	36	-13	-163	2.6*	0.6
COc1cccc(C2=CC(c3cccc(OC)c3OC(F)F)n3nnnc3N2)c1 (configuration not stated)	2	42	16	-7	1.1	0.6
O=C(CN1CCOCC1)OCCCc1ccccc1	-9	66*	-24	-14	1.1	0.3
Cc1cc(C)c(-c2noc(C(=O)OC(C)(C)C)c2C(=O)OC(C)(C)C)c(C)c1	-11	16	-12	12	0.9	0.8
O=C(c1ccco1)N1CCN=C1SCc1c(F)cccc1Cl	-1	18	14	-34	1.3	0.8
COc1ccc(CNC(=O)C2CCCN2S(=O)(=O)c2ccccc2)cc1 (configuration not stated)	-9	77*	-12	34	0.7	0.2
COc1ccc(NC(=O)NCc2cccn2C)c(OC)c1	-12	62*	-6	-3	1	0.4
COC(=O)c1ccccc1NC(=O)c1cc(-c2ccc(OC)c(OC)c2)on1	-8	/	-13	/	/	/
CCCOc1ccccc1N/C(=N\S(=O)(=O)c1ccc(C)cc1)Nc1nc(C)cc(C)n1	-11	/	15	/	/	/
COC(=O)C1=C(N)OC2=C(C(=O)CC(C)(C)C2)C1c1cccs1 (configuration not stated)	/	73*	/	81*	0.2	0.3
COc1ccc(OC)c(NC(=O)Nc2cccc3ccccc23)c1	6	6	3	39	0.6	0.9
O=C(CCCc1nc2ccccc2s1)N1CCN(S(=O)(=O)c2cccs2)CC1	-4	31	14	50	0.5	0.7
COc1ccc(S(=O)(=O)N2CCC(C(=O)N3CCCCCC3)CC2)cc1	0	85*	-24	-152	2.5*	0.2
O=C1CN(C(=O)c2ccc(Br)o2)C(c2ccccc2)c2cc(Br)ccc2N1 (configuration not stated)	-5	96*	4	100*	0	0
Cc1ccc(Cl)cc1Nc1nc(-c2sc(NC(=O)c3ccco3)nc2C)cs1	-1	16	0	57*	0.4	0.8
CCOc1cc(C=O)ccc1OCCSc1ccc(Cl)cc1	-6	28	4	81*	0.2	0.7
Cc1ccc2c(c1)N(CC(=O)NC1CCC(C)CC1)C(=O)CO2 (configuration not stated)	-14	62*	-14	-6	1.1	0.4
CC(C)CC(=O)c1c[nH]c(C(=O)NCCCN2CCOCC2)c1	-11	-17	19	-9	1.1	1.2
COc1ccc(C(=O)Nc2ccc(S(=O)(=O)Nc3cc(C)nc(C)n3)cc2)c(OC)c1	3	-4	-30	37	0.6	1
COC(=O)C1CCN(C(=O)Cc2ccc(OC)c(OC)c2)CC1	-6	/	24	/	/	/

Screening data deposited in PubChem BioAssay by several laboratories.
